Measured values from PubChem BioAssay (NCI).
About 79,000 compounds went through this panel and 15% of them were active in at least one assay; those are over-represented in the sample as a whole. A number with no mark means an inactive call. The source made the active and inactive calls. No stated cut-off is given here; in the data, active means growth inhibition above about 70%; inactive means the rest.

Legend:
[1] = NCI Yeast Anticancer Drug Screen. Data for the rad50 strain (AID 155);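 further: 0% = growth of vehicle-only cultures of the same strain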; conditions: S. cerevisiae rad50 strain growth inhibition, stronger effect = higher value
Outline: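 Relative growth inhibition (compound vs vehicle) was measured in yeast with a defined repair-gene alteration.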

[2] = NCI Yeast Anticancer Drug Screen. Data for the mec2-1 strain (AID 157); conditions: S. cerevisiae mec2-1 strain, stronger effect = higher value
Outline: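 Cells of the genetically defined mec2-1 yeast strain are incubated with test compound. Inhibition of growth is calculated against vehicle-treated controls.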

[3] = NCI Yeast Anticancer Drug Screen. Data for the sgs1 mgt1 strain (AID 161);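 further: 0% = growth of cultures given vehicle only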; conditions: S. cerevisiae sgs1 mgt1 strain, stronger effect = higher value
Outline: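 Test agents were incubated with a DNA-repair-mutant yeast strain. Growth was then read and compared against vehicle-treated controls.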

[4] = NCI Yeast Anticancer Drug Screen. Data for the cln2 rad14 strain (AID 165);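 further: 0% = growth equal to vehicle treated cultures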; conditions: S. cerevisiae cln2 rad14 strain, stronger effect = higher value
Outline: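 The screen exposed genetically defined yeast (cln2 rad14) to test compounds and scored growth inhibition relative to vehicle-treated controls.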

[5] = NCI Yeast Anticancer Drug Screen. Data for the bub3 strain (AID 167); conditions: S. cerevisiae bub3 mutant strain, stronger effect = higher value
Outline: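 Screening used yeast with an engineered genetic alteration affecting cell cycle control. Compound-exposed cultures were compared with vehicle cultures, and reduced growth was taken as inhibition.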

[6] = NCI Yeast Anticancer Drug Screen. Data for the mlh1 rad18 strain (AID 175); conditions: S. cerevisiae mlh1 rad18 strain growth inhibition, stronger effect = higher value
Outline: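 Compound-treated yeast growth, normalised to vehicle controls. Strain bears defined DNA repair mutations.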

[7] = at 5.0 µM (retest, dose inferred, filed as 0.5)
[8] = at 50.0 µM (retest, dose inferred, filed as 5.0)

SMILES | growth inhibition [1, 7] | growth inhibition [1, 8] | growth inhibition ([1]; at 50.0 µM) | growth inhibition [2, 7] | growth inhibition [2, 8] | growth inhibition ([2]; at 50.0 µM) | growth inhibition [3, 7] | growth inhibition [3, 8] | growth inhibition ([3]; at 50.0 µM) | growth inhibition [4, 7] | growth inhibition [4, 8] | growth inhibition ([4]; at 50.0 µM) | growth inhibition [5, 7] | growth inhibition [5, 8] | growth inhibition ([5]; at 50.0 µM) | growth inhibition [6, 7] | growth inhibition [6, 8] | growth inhibition ([6]; at 50.0 µM)
Oc1c(I)cc(I)cc1I | -6% | 91% (active) | 38% | -3% | 95% (active) | 43% | -9% | 53% | 7.7% | -4% | 94% (active) | -32.6% | -5% | 82% (active) | 67.6% | -3% | 92% (active) | 63.4%
CCC[CH2][Sn]1([CH2]CCC)[O]CC(C)[O]1 (configuration not stated) | 33% | 95% (active) | 86% (active) | 30% | 97% (active) | 90% (active) | 42% | 68% | 88.2% (active) | 34% | 64% | 87.2% (active) | 48% | 97% (active) | 88.3% (active) | 53% | 96% (active) | 86.7% (active)
CN(C)c1ccc(C(c2c(O)c3ccccc3oc2=O)c2c(O)c3ccccc3oc2=O)cc1 | 0% | 40% | 59.2% | -8% | 26% | 65.6% | 4% | 42% | 60% | -5% | 13% | 18.5% | -3% | 16% | 34.3% | -3% | 13% | 51%
O=C1C(=O)C(Br)(Br)C(Br)=C1Br | -2% | 4% | 88.5% (active) | 1% | 21% | 88.2% (active) | -4% | 5% | 95% (active) | -1% | -2% | 90.5% (active) | -4% | -1% | 93.5% (active) | -4% | -4% | 96.8% (active)
C/C=C1/C(=O)O[C@]23C=C[C@@H]4C(C(=O)OC)=CO[C@H](O[C@@H]12)[C@@H]43 | 28% | 82% (active) | 91.9% (active) | 41% | 98% (active) | 93.8% (active) | 63% | 98% (active) | 93.6% (active) | 32% | 64% | 89.5% (active) | 61% | 96% (active) | 92.5% (active) | 88% (active) | 98% (active) | 66%
CCCCCCCCc1ccc(OCCN(CCCl)CCCl)cc1 | 3% | 99% (active) | 98.7% (active) | -23% | 100% (active) | 99.4% (active) | -130% | 99% (active) | 99.1% (active) | -2% | 99% (active) | 99.3% (active) | -4% | 99% (active) | 99.2% (active) | 4% | 99% (active) | 99.2% (active)
COc1cc(/C=C(/C)[N+](=O)[O-])c([N+](=O)[O-])cc1OC | 29% | 75% (active) | 88.3% (active) | 2% | 33% | 85.5% (active) | 14% | 65% | 71.7% (active) | 3% | 29% | 14.8% | 0% | 54% | 67% | 10% | 35% | 71.7% (active)
Cc1cc(C(C)(C)c2ccc(O)c(C)c2)ccc1O | -2% | 98% (active) | 99.3% (active) | -4% | 99% (active) | 99.4% (active) | -6% | 98% (active) | 99.5% (active) | 1% | 98% (active) | 97.6% (active) | -1% | 99% (active) | 99.2% (active) | 0% | 99% (active) | 99.3% (active)
COc1ccc([As+](c2ccccc2)(c2ccccc2)c2ccccc2)cc1 | 82% (active) | 98% (active) | 99.1% (active) | 88% (active) | 99% (active) | 98.8% (active) | 93% (active) | 99% (active) | 98.7% (active) | 77% (active) | 98% (active) | 99% (active) | 95% (active) | 99% (active) | 99% (active) | 91% (active) | 98% (active) | 99% (active)
CCC1CN1P(=O)(Oc1ccccc1)N1CC1CC (configuration not stated) | -2% | 15% | -5.7% | -1% | -42% | -17.2% | -1% | 2% | -14.8% | -11% | -7% | -16.4% | 7% | 52% | 57.5% | -2% | 6% | -20%
C[As](C)SCCC(N)C(=O)NC(CCS[As](C)C)C(=O)O (configuration not stated) | 30% | 98% (active) | 88.9% (active) | 20% | 99% (active) | 90.8% (active) | -3% | 99% (active) | 89.8% (active) | 35% | 98% (active) | 92.2% (active) | 2% | 97% (active) | 90% (active) | 27% | 99% (active) | 75.5% (active)
c1ccc(C[As](c2ccccc2)c2ccccc2)cc1 | 99% (active) | 3% | 99.2% (active) | 99% (active) | 15% | 99.5% (active) | 99% (active) | 36% | 99.5% (active) | 98% (active) | -98% | 99.2% (active) | 99% (active) | 22% | 99.4% (active) | 99% (active) | 23% | 99.2% (active)
C[Se]C([Se]C)=C([Se]C)[Se]C | 9% | 95% (active) | 29.5% | 3% | 91% (active) | 99% (active) | -1% | 99% (active) | 52% | 2% | 59% | 45.2% | 5% | 92% (active) | -0.4% | 1% | 94% (active) | 85.3% (active)
[O]=[Sb]([OH])([OH])[c]1ccc(NC2OC(CO)C(O)C(O)C2O)cc1 (configuration not stated) | 0% | -6% | 6.45% | 0% | -2% | 5.65% | -1% | -20% | -13.8% | 0% | -12% | -0.2% | 2% | -1% | 91.8% (active) | 1% | -3% | -10.4%
COC1CCC(OC2CC(C3(C)CCC4(CC(O)C(C)C(C(C)/C=C(\C)C(=O)C(C)CC(C)C(=O)O)O4)O3)OC3(OC(C4OC(O)(CO)C(C)CC4C)CC3C)C2C)OC1C (configuration not stated) | 7% | 85% (active) | 61.1% | 19% | 83% (active) | 71.8% (active) | 23% | 83% (active) | 63.1% | 65% | 92% (active) | 68.6% | -5% | 59% | 58.1% | 22% | 73% (active) | 69.4%
CC[CH2][Pb]([CH2]CC)([CH2]CC)[NH]S(=O)(=O)c1ccc(C)cc1 | 99% (active) | 99% (active) | 99.5% (active) | 99% (active) | 100% (active) | 99.7% (active) | 99% (active) | 99% (active) | 99.6% (active) | 98% (active) | 99% (active) | 97.9% (active) | 100% (active) | 100% (active) | 99.5% (active) | 99% (active) | 100% (active) | 99.5% (active)
CN(CCCl)c1ccc(/C=C/C2=[N+](C)c3ccccc3C2(C)C)cc1 | -6% | 98% (active) | 99.5% (active) | -3% | 98% (active) | 99.5% (active) | -6% | 98% (active) | 99.7% (active) | -2% | 98% (active) | 98.4% (active) | -3% | 99% (active) | 99.2% (active) | 9% | 98% (active) | 98.7% (active)
C1=C(/C=C2\CCCc3c(-c4ccccc4)cc(-c4ccccc4)[o+]c32)CCC/C1=C\C1=C2OC(c3ccccc3)=CC(c3ccccc3)=C2CCC1 | -11% | 14% | 36.6% | 3% | 2% | 52.8% | 4% | -8% | 66.6% | 18% | 25% | 40.9% | 10% | 30% | 71.2% (active) | 3% | 35% | 31.9%
COc1cc2c(c3c[n+](C)c4c5cc6c(cc5ccc4c13)OCO6)OCO2 | 98% (active) | 98% (active) | 92.2% (active) | 99% (active) | 99% (active) | 94.8% (active) | 99% (active) | 98% (active) | 93.7% (active) | 98% (active) | 98% (active) | 92.2% (active) | 98% (active) | 97% (active) | 93.1% (active) | 99% (active) | 98% (active) | 92.8% (active)
